Bioassay records from PubChem BioAssay.
An excerpt weighted towards active compounds, which were near 3.8% of everything screened.
ELG1 repair inh – ELG1-dependent DNA repair inhibition; HEK293T ELG1-luciferase reporter, luminescence, 16 h; DNA damage induced by 5-fluorouridine; actives 2.3% (n = 330,000); Potency, µM (highest dose often 46.1 µM), without a hit: at the top dose activity change, negative = inhibition, actives largely listed as inhibitors; further: on the % scale 0 is the no-effect control and ±100 the full control effect; nearly all actives have a fitted effect of over 55% in size
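Quantitative HTS, concentration-response format. 2,000 cells/well co-treated with 5-fluorouridine and compound, 16 hr in 5% CO2 at 37 °C; ONE-Glo luminescence read after 30 min.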
A549 tox – A549 cytotoxicity, counter-screen for Nrf2 inhibitors; A549 ARE-Fluc cells, CellTiter-Fluor viability, 18-24 h; Potency, µM (top dose mostly 46 µM), without a hit: at the highest dose activity change, negative = cytotoxicity, most hits filed as inhibitors; actives 0.16% (n = 390,000); AID 504648; further: on the % scale 0 is the no-effect control and ±100 the full control effect
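A549 ARE-Fluc cells in 5% FBS OPTI-MEM, 5000 cells/well, rested 2 h then exposed to compounds in concentration-response for 18-24 h at 37 °C. Viability by CellTiter-Fluor fluorescence (Ex 405/Em 525) after 30 min; luciferase luminescence (BugLite, 15 min, RT) read afterwards.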
Nrf2 activator – activators of Nrf2 (ARE) signaling; AREc32 ARE-luciferase reporter (MCF7-derived line), luminescence, 24 h; Potency, µM (top dose mostly 46.1 µM), without a hit: top-dose activation, actives largely listed as activators; actives 0.31% (n = 410,000); AID 624171; further: % of control where 0% means no effect; nearly all actives have a fitted effect of over 65% in size
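Luciferase luminescence (Steady-Glo, 30 min at room temperature) served as the read-out of ARE activation in AREc32 cells treated with compounds for 24 hr at 37 deg C.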
mIDH1 inhibitor – human IDH1 R132H inhibition | O75874 | IDH1-R132H enzyme, NADPH consumption, diaphorase/resazurin fluorescence | Potency, µM (top dose mostly 76.6 µM), for inactives: at the highest dose activity change, negative = inhibition, usual class: inhibitors | actives 0.093% (n = 390,000) | AID 602179; further: on the % scale 0 is the no-effect control and ±100 the full control effect; nearly all actives have a fitted effect of over 65% in size
Target sequence (O75874 whole entry R132H, stated change not applied): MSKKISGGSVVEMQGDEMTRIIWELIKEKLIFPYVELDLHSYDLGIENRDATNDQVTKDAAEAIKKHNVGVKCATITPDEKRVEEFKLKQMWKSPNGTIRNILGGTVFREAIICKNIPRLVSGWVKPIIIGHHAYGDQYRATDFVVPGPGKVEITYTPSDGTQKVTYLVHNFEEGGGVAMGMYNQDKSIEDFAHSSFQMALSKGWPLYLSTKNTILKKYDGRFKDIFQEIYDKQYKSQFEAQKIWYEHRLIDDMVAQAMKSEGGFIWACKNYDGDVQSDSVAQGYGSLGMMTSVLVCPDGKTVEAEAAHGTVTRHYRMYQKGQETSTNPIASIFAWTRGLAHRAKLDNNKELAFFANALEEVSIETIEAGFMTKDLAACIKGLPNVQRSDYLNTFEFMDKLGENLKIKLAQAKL
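IDH1-R132H (0.5 ug/mL dispensed) in pH 7.5 Tris buffer was preincubated 30 min with compound, then given a substrate mix of 0.016 mM NADPH and 2 mM alpha-KG for 80 min at room temperature; remaining NADPH was read by diaphorase/resazurin fluorescence.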
Nrf2 inh – Nrf2 pathway inhibition. A549 ARE-Fluc reporter, luciferase luminescence, 18-24 h. actives 2.1% (n = 360,000). AID 504444. Potency, µM (titrated, usually from 46 µM), without a hit: top-dose activity change, negative = inhibition, most hits filed as inhibitors; further: on the % scale 0 is the no-effect control and ±100 the full control effect; nearly all actives have a fitted effect of over 60% in size
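Nrf2 function is reported as luminescence of an ARE-controlled luciferase in A549 cells. Compounds were tested at several concentrations, and a CellTiter-Fluor read on the same wells flagged cytotoxicity.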
Numbers without * were called inactive; ? = inconclusive; . = not tested or not shown; [ ] = dose if it differs, or a comment. The call rests on the fitted dose curve; in most records, active means well fitted curve in the direction sought with a large enough effect; inconclusive means small, poorly fitted or top-dose-only effect, or another doubt; inactive means no such curve, though single readings can be large; an effect the other way counts as inactive or inconclusive. Potency means the concentration at half of the fitted maximal effect.

SMILES	ELG1 repair inh	A549 tox	Nrf2 activator	mIDH1 inhibitor	Nrf2 inh
O=C(/C=C/c1ccccc1Cl)Nc1cccc(S(=O)(=O)NC2=NCCCCC2)c1	20.6%	?	15.3%	8.6%	9.2µM*
COC(=O)c1cc(NC(=O)c2cc(C(C)(C)C)nn2Cc2ccc(F)cc2)ccc1N1CCOCC1	?	-18.3%	0.4%	13.4%	13µM*
O=C(NCCc1csc(-c2ccc(C(F)(F)F)cc2)n1)c1ccc(F)c(F)c1	.	7.7%	-0.2%	-3.3%	.
Cc1ccc(-n2nc3c(N4CCC(C(=O)NCc5cccc(F)c5)CC4)nnc(C)c3c2C)cc1	16.4µM*	0.9%	2.9%	-2.9%	16.4%
CCc1ccc(Nc2nc3ccccc3nc2NS(=O)(=O)c2ccccc2)cc1	.	-17.3%	0.4%	-4.5%	23.1µM*
CCCN(c1ccccc1F)S(=O)(=O)c1ccc2c(c1)C(C)(C)C(=O)N2C	.	-10.6%	4.8%	0.0%	-29.0%
CCC(C)Sc1ccc([C@@H]2[C@@H]3C(=O)N(CC)C(=O)[C@@H]3[C@]3(C(=O)OC)CCCCN23)cc1 (stereo not given in full)	-25.4%	6.0%	-1.1%	4.3%	-6.6%
COC(=O)c1ccc(NC(=S)NCCC2=CCCCC2)cc1	6.0%	-1.3%	-0.5%	-2.7%	?
COC(=O)c1ccc(Cl)c(NC(=O)NC23CC4CC(CC(C4)C2)C3)c1	20.6µM*	-28.6%	0.3%	-3.4%	?
CC(=O)N1N=C(c2c(-c3ccccc3)c3cc(C)ccc3[nH]c2=O)CC1c1ccco1 (stereo not given)	23.1µM*	0.6%	-0.5%	?	?
CNC(=O)COC(=O)c1[nH]c(C)c(C(C)=O)c1C	?	0.8%	-0.1%	4.7%	0.6%
CCC(C)c1ccccc1NC(=O)C(C)OC(=O)CN1C(=O)NC(C)(C)C1=O (stereo not given)	9.9%	-0.3%	0.0%	-0.6%	2.2%
C/C(=N\Nc1nc(-c2ccccn2)nc2ccccc12)c1ccc(F)cc1	-6.0%	-0.5%	-0.8%	0.0%	-10.2%
CCN(Cc1ccccc1)C(=O)c1cccc(OC2CCN(C(=O)C3CC3)CC2)c1	?	0.9%	0.2%	9.5%	?
CCc1ccc(-c2nn(CC(=O)NC3CCCCC3)c3c2cnc2ccc(C)cc23)cc1	.	5.2%	-0.6%	-9.7%	22.6%
Cc1cc2c(s1)c1cnn(Cc3ccccc3F)c(=O)c1n2C(C)C	.	3.5%	.	.	?
Cc1ccc(S(=O)(=O)N2CCOCC2)cc1C(=O)Nc1ccc(N2CCCCCC2)cc1	-0.9%	-20.3%	3.6%	4.0%	20.6µM*
COc1cc(SC)ccc1C(=O)Nc1ccc(OCC(=O)N2CCOCC2)cc1	?	3.5%	-0.1%	4.9%	?
CCCCNC(=O)COC(=O)c1c2c(nc3ccccc13)/C(=C\c1cccs1)CC2	.	?	3.4%	-1.0%	?
Cc1oc(-c2ccc(C(=O)Nc3cc(F)ccc3F)cc2)nc1COc1ccccc1	.	-4.9%	2.2%	3.5%	?
O=C(C1CCCN(S(=O)(=O)Cc2ccccc2)C1)N1CCc2ccccc21 (stereo not given)	25.9µM*	-1.6%	-0.3%	2.1%	5.1%
O=C(NCc1ccncc1)C(=O)NCC(c1ccco1)N1CCN(c2ccccc2)CC1 (stereo not given)	20.6µM*	1.0%	-1.8%	1.0%	?
Cc1ccc2c(c1)c1ncnc(N3CCOCC3)c1n2C	?	-19.3%	5.5%	2.5%	-19.3%
Cc1cccc(N2CCN(C(=O)C3CCCN(S(=O)(=O)c4c(C)noc4C)C3)CC2)c1C (stereo not given)	.	-17.9%	0.6%	4.2%	?
O=[N+]([O-])c1cc(S(=O)(=O)Nc2ccccc2)ccc1N1CCN(c2ccccc2)CC1	?	?	5.4%	-2.6%	18.4µM*
SMILES	ELG1 repair inh	A549 tox	Nrf2 activator	mIDH1 inhibitor	Nrf2 inh
COc1ccc(-c2noc(CCCC(=O)O)n2)cc1	?	-2.0%	-2.1%	1.8%	1.84µM*
CCn1c(Cc2ccc(OC)cc2)nc2ccccc21	-15.3%	5.4%	2.5%	0.2%	?
COC(=O)C1=C(C(=O)OC)[C@@H]2N(Cc3ccccc3)c3ccccc3[C@@]23C[C@@H](C(=O)OC)N(C(=O)c2ccc(Br)cc2)C3=N1	?	-24.3%	-1.0%	-12.3%	16.4µM*
N#Cc1ccc(S(=O)(=O)N2CCC(C(=O)N3CCN(Cc4ccc5c(c4)OCO5)CC3)CC2)cc1	?	-8.2%	-0.4%	9.1%	18.4µM*
C/C(=N\Nc1cc(C(F)(F)F)ccc1Cl)c1ccccc1O	11.6%	14.2%	11.2µM*	2.3%	2.8%
CCOc1ccc(CN(C)c2ccc(S(=O)(=O)N3CCN(C)CC3)cc2[N+](=O)[O-])cc1OC	0.9%	-4.2%	2.2%	0.2%	16.4µM*
O=C(O)Cc1nnc(-c2cc3ccccc3[nH]2)s1	.	-0.9%	.	.	?
COc1ccc(OC)c(/C=N/NC(=O)c2cc3c(OC)cc(OC)cc3[nH]2)c1	20.6µM*	3.4%	5.3%	-3.6%	?
CCOc1ccc(C(=O)NC(C(=O)NCC2CCCO2)C(C)C)cc1 (stereo not given)	23.1µM*	-1.1%	0.3%	-3.9%	-18.3%
COc1ccccc1OCC(=O)N(Cc1ccco1)Cc1ccccc1F	.	5.0%	6.0%	0.0%	-2.1%
CCOc1ccc(-c2nnc(SCC(=O)NCc3ccc(Cl)cc3)o2)cc1	.	0.4%	0.4%	10.7%	20.7%
OCCC1CN(C2CCC2)CCN1Cc1ccc(F)c(F)c1 (stereo not given)	3.4%	10.3%	0.3%	-2.5%	8.7%
O=C(NCCN1CCOCC1)c1ccccc1N1C(=O)[C@@H]2Cc3c([nH]c4ccccc34)C(c3ccc(F)cc3)N2C1=O (stereo not given in full)	5.17µM*	5.0%	3.7%	-5.3%	8.3%
COc1cccc(Nc2nc(NCCO)c3ccccc3n2)c1	16.4µM*	7.2%	2.5%	23.0%	?
CCOC(=O)/C(=C\C=C\c1ccccc1)NC(=O)c1ccccc1	-0.4%	-14.7%	6.1%	0.9%	9.2µM*
Cc1ccc2nc(-c3ccncc3)cc(-c3ccccc3)c2c1	20.0%	-1.9%	4.5%	?	.
CCCN(CCC)c1nc(-c2ccccn2)nc2ccccc12	?	-17.8%	8.5%	4.3%	18.4µM*
CCOc1ccccc1CNC(=O)C(CC)n1nc(C)c2c(C)n(-c3ccccc3)nc2c1=O (stereo not given)	.	-19.1%	-0.6%	-7.7%	?
O=C(c1ccc2c(c1)OCO2)N(Cc1ccco1)C1(C(=O)NC2CCCCC2)CCCCC1	?	?	2.9%	-3.4%	18.4µM*
Cc1cccc(-n2ccnc2SCC(=O)Nc2ccccc2C(F)(F)F)c1	.	-1.9%	-0.3%	-3.1%	.
Cc1ccccc1-c1cnc(C(O)c2cc(Cl)cc(Cl)c2)[nH]1 (stereo not given)	.	.	10.5%[9.22 µM]	.	.
COc1ccccc1NC(=O)CN1CCC(n2nnc3cc(F)ccc32)CC1	20.6µM*	-1.1%	-0.1%	7.5%	?
